In PubChem BioAssay (NCATS):
Records with an inconclusive call do not appear. Active and inactive are the calls of the source. The call rests on the fitted dose curve; in most records, active means well fitted curve in the direction sought with a large enough effect; inconclusive means small, poorly fitted or top-dose-only effect, or another doubt; inactive means no such curve, though single readings can be large; an effect the other way counts as inactive or inconclusive.

Columns and labels:
HACAT = assay: qHTS assay to identify novel small-molecules to repurpose for Merkel cell carcinoma treatment (AID 1296009); details: MCC and control cell lines, CellTiter-Glo viability, 72 h; at 44.8 µM (top of the series) unless noted; further: nearly all actives have a fitted effect of over 60% in size
Method in brief: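 Viability readout: ATP luminescence (CellTiter-Glo) after 72 hr drug exposure at 37 degree celsius. Dose-response format was 8 points for NPC and 11 points for MIPE; data normalized to in-plate controls.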

C33A = assay: Primary qHTS to identify gynecologic anti-cancer compounds using libraries of approved drugs and bioactive compounds (AID 1345084); details: Gynecologic cancer cell panel viability, ATPlite luminescence, 48 h; series mostly up to 57.5 µM; further: nearly all actives have a fitted effect of over 55% in size; further: potency means the concentration at half of the fitted maximal effect; on activity change, negative = cytotoxicity: on the % scale 0 is the no-effect control and ±100 the full control effect
Method in brief: (§1)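 Measured: luminescence after ATPlite addition (15 min, RT). Exposure: 48 h, 37 C, 5% CO2.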

CAOV3 = assay: as above; details: Gynecologic cancer cell panel viability, ATPlite luminescence, 48 h; series mostly up to 57.5 µM
Method in brief: as §1

CASKI = assay: as above; details: Gynecologic cancer cell panel viability, ATPlite luminescence, 48 h; series mostly up to 57.5 µM
Method in brief: as §1

Es-2 = assay: as above; details: Gynecologic cancer cell panel viability, ATPlite luminescence, 48 h; series mostly up to 57.5 µM
Method in brief: as §1

HeLa = assay: as above; details: Gynecologic cancer cell panel viability, ATPlite luminescence, 48 h; series mostly up to 57.5 µM
Method in brief: as §1

Hek293T = assay: as above; details: Gynecologic cancer cell panel viability, ATPlite luminescence, 48 h, control line for the selectivity index; series mostly up to 57.5 µM
Method in brief: as §1

JEG-3 = assay: as above; details: Gynecologic cancer cell panel viability, ATPlite luminescence, 48 h; series mostly up to 57.5 µM
Method in brief: as §1

CC(=O)OC12CC(C)C(OC(=O)c3ccccc3)C1/C=C(/C)C(OC(=O)c1ccccc1)CC(=O)C(C)(C)/C=C/C(C)C2=O (stereo not drawn)
active: Potency (Es-2) 2820 nM
inactive: outcome (HACAT) inactive [at 17.4 µM] | Potency (C33A) | Potency (CAOV3) | outcome (CASKI) | Potency (HeLa) | Potency (Hek293T)

O=C(O)c1cccc(CN2C(=O)/C(=C(\c3ccccc3)c3ccc(Cl)cc3)c3ccccc32)c1
inactive: outcome (HACAT) | Potency (C33A) | Potency (CAOV3) | outcome (CASKI) | Potency (Es-2) | Potency (HeLa) | Potency (Hek293T) | Potency (JEG-3)

O=C(/C=C/c1ccc(O)c(O)c1)O[C@H]1[C@@H]2C=CO[C@@H](O[C@@H]3O[C@H](CO)[C@@H](O)[C@H](O)[C@H]3O)[C@@H]2[C@@]2(CO)O[C@@H]12
inactive: outcome (HACAT) inactive [at 17.4 µM] | Potency (C33A) | Potency (CAOV3) | outcome (CASKI) | Potency (Es-2) | Potency (HeLa) | Potency (Hek293T) | Potency (JEG-3)

CC(C)=CCc1c(O)cc2oc3cc(C)cc(O)c3c2c1C
inactive: outcome (HACAT) | Potency (C33A) | Potency (CAOV3) | outcome (CASKI) | Potency (Es-2) | Potency (HeLa) | Potency (Hek293T) | Potency (JEG-3)

CC1CCC2C(C)(C)C(O)C(O)CC2(C)C12Cc1c(O)cc(CO)c(C=O)c1O2 (stereo not drawn)
inactive: outcome (HACAT) inactive [at 17.4 µM] | Potency (C33A) | Potency (CAOV3) | outcome (CASKI) | Potency (Es-2) | Potency (HeLa) | Potency (Hek293T) | Potency (JEG-3)

COC(=O)C(Cc1ccccc1)NC(=O)c1ccccc1 (stereo not drawn)
inactive: outcome (HACAT) | Potency (C33A) | Potency (CAOV3) | outcome (CASKI) | Potency (Es-2) | Potency (HeLa) | Potency (Hek293T) | Potency (JEG-3)

CC1=C[C@H]2[C@@H](CC1=O)[C@H](C)C[C@H](O)[C@H]2C(C)C
inactive: outcome (HACAT) | Potency (C33A) | Potency (CAOV3) | outcome (CASKI) | Potency (Es-2) | Potency (HeLa) | Potency (Hek293T) | Potency (JEG-3)

C=CC(C)(O)CC/C=C(\C)C(=O)O[C@@H]1[C@@H](O)[C@H](OC(C)(C=C)CC/C=C(\C)C(=O)O[C@@H]2O[C@H](CO)[C@@H](O)[C@H](O)[C@H]2O)O[C@H](CO)[C@H]1OC(=O)/C(C)=C/CCC(C)(O)C=C (stereo partly drawn)
inactive: outcome (HACAT) inactive [at 9.27 µM] | activity change, negative = cytotoxicity (C33A) 1.06% [at 11.6 µM] | activity change, negative = cytotoxicity (CAOV3) -0.925% [at 11.6 µM] | activity change, negative = cytotoxicity (CASKI) -1.1% [at 11.6 µM] | activity change, negative = cytotoxicity (Es-2) 0.394% [at 11.6 µM] | activity change, negative = cytotoxicity (HeLa) -4.07% [at 11.6 µM] | activity change, negative = cytotoxicity (Hek293T) 7.88% [at 11.6 µM] | activity change, negative = cytotoxicity (JEG-3) -0.355% [at 11.6 µM]

CC1(C(=O)O)CCCC2(C)C3CC4C5CC3(CCC12)CC45C (stereo not drawn)
inactive: outcome (HACAT) | Potency (C33A) | Potency (CAOV3) | outcome (CASKI) | Potency (Es-2) | Potency (HeLa) | Potency (Hek293T) | Potency (JEG-3)

O=C(/C=C/c1ccc(O)cc1)OCC1OC(O)C(OC2OC(CO)C(O)C(O)C2O)C(O)C1O (stereo not drawn)
inactive: outcome (HACAT) inactive [at 17.4 µM] | Potency (C33A) | Potency (CAOV3) | outcome (CASKI) | Potency (Es-2) | Potency (HeLa) | Potency (Hek293T) | Potency (JEG-3)

O=C1OC(c2ccc(O)cc2)C(O)=C1Cc1ccccc1 (stereo not drawn)
inactive: outcome (HACAT) | Potency (C33A) | Potency (CAOV3) | outcome (CASKI) | Potency (Es-2) | Potency (HeLa) | Potency (Hek293T) | Potency (JEG-3)

O=C(c1c2ccccc2cc2ccccc12)N1CCC(N2CCC[C@@H](C(=O)N3CCOCC3)C2)CC1
inactive: outcome (HACAT) | Potency (C33A) | Potency (CAOV3) | outcome (CASKI) | Potency (Es-2) | Potency (HeLa) | Potency (Hek293T) | Potency (JEG-3)

CC1=CC(=O)CC(C)(C)C1CO[C@@H]1O[C@H](CO)[C@@H](O)[C@H](O)[C@H]1O (stereo partly drawn)
inactive: outcome (HACAT) | Potency (C33A) | Potency (CAOV3) | outcome (CASKI) | Potency (Es-2) | Potency (HeLa) | Potency (Hek293T) | Potency (JEG-3)

CCCC(C(=O)O)c1c(C)nc2ccc(Cl)cc2c1-c1ccccc1 (stereo not drawn)
inactive: outcome (HACAT) | Potency (C33A) | Potency (CAOV3) | outcome (CASKI) | Potency (Es-2) | Potency (HeLa) | Potency (Hek293T) | Potency (JEG-3)

CCc1cccc2c3c([nH]c12)[C@@](CC)(CC(=O)O)OCC3
inactive: outcome (HACAT) | Potency (C33A) | Potency (CAOV3) | outcome (CASKI) | Potency (Es-2) | Potency (HeLa) | Potency (Hek293T) | Potency (JEG-3)

C[C@@H]1O[C@@H](O[C@H]2[C@H](O)[C@@H](O)[C@H](OC(=O)[C@]34CCC(C)(C)C[C@H]3C3=CCC5[C@@]6(C)CC[C@H](O[C@@H]7O[C@H](C(=O)O)[C@@H](O)[C@H](O)[C@H]7O)C(C)(C)C6CC[C@@]5(C)[C@]3(C)CC4)O[C@@H]2CO)[C@H](O)[C@H](O)[C@H]1O (stereo partly drawn)
inactive: outcome (HACAT) inactive [at 9.27 µM] | activity change, negative = cytotoxicity (C33A) -8.12% [at 11.6 µM] | activity change, negative = cytotoxicity (CAOV3) -25.2% [at 11.6 µM] | activity change, negative = cytotoxicity (CASKI) 5.01% [at 11.6 µM] | activity change, negative = cytotoxicity (Es-2) -1.51% [at 11.6 µM] | activity change, negative = cytotoxicity (HeLa) -21.7% [at 11.6 µM] | activity change, negative = cytotoxicity (Hek293T) 10.3% [at 11.6 µM] | activity change, negative = cytotoxicity (JEG-3) -2.05% [at 11.6 µM]

COCC1OC(OC(C)(C)C2CCC3(C)C=C(C4CCC5C4(C)CC(O)C4OC(C(C)(C)O)CCC45C)CCC3O2)C(NC(C)=O)C(O)C1O (stereo not drawn)
inactive: outcome (HACAT) inactive [at 17.4 µM] | Potency (C33A) | Potency (CAOV3) | outcome (CASKI) | Potency (Es-2) | Potency (HeLa) | Potency (Hek293T) | Potency (JEG-3)

CC1(C(=O)O)CCCC2(C)C3CCC4CC3(CCC12)CC4(O)CO (stereo not drawn)
inactive: outcome (HACAT) | Potency (C33A) | Potency (CAOV3) | outcome (CASKI) | Potency (Es-2) | Potency (HeLa) | Potency (Hek293T) | Potency (JEG-3)

CC1(C)COC(=O)[C@@H]1O[C@@H]1O[C@H](CO)[C@@H](O)[C@H](O)[C@H]1O
inactive: outcome (HACAT) | Potency (C33A) | Potency (CAOV3) | outcome (CASKI) | Potency (Es-2) | Potency (HeLa) | Potency (Hek293T) | Potency (JEG-3)

COC1OC(O)C2(CCC3(O2)C(C)CC2OC(=O)C4(C)CCCC3(C)C24)C1O (stereo not drawn)
inactive: outcome (HACAT) | Potency (C33A) | Potency (CAOV3) | outcome (CASKI) | Potency (Es-2) | Potency (HeLa) | Potency (Hek293T) | Potency (JEG-3)

CC1OC(O[C@H]2CC[C@@]3(C)C(CC[C@]4(C)C3CC=C3C5CC(C)(C)CC[C@]5(C(=O)OC5OC(CO)C(OC6OCC(OC7OCC(O)C(O)C7O)C(O)C6O)C(O)C5O)CC[C@]34C)C2(C)C)C(O)C(O)C1OC1OC(CO)C(O)C(OC2OC(CO)C(O)C(O)C2O)C1O (stereo partly drawn)
inactive: outcome (HACAT) inactive [at 9.27 µM] | activity change, negative = cytotoxicity (C33A) -11.5% [at 6.55 µM] | activity change, negative = cytotoxicity (CAOV3) 2.33% [at 6.55 µM] | activity change, negative = cytotoxicity (CASKI) -4.77% [at 6.55 µM] | activity change, negative = cytotoxicity (Es-2) -1.46% [at 6.55 µM] | activity change, negative = cytotoxicity (HeLa) 1.79% [at 6.55 µM] | activity change, negative = cytotoxicity (Hek293T) -4.99% [at 6.55 µM] | activity change, negative = cytotoxicity (JEG-3) -5.08% [at 6.55 µM]

COc1ccnc(CCc2nc3ncccc3[nH]2)c1
inactive: outcome (HACAT) | Potency (C33A) | Potency (CAOV3) | outcome (CASKI) | Potency (Es-2) | Potency (HeLa) | Potency (Hek293T) | Potency (JEG-3)

COC(=O)C1=COC(OC2OC(CO)C(O)C(O)C2O)C2C(COC(=O)/C=C/c3ccc(O)cc3)C(O)C(O)C12 (stereo not drawn)
inactive: outcome (HACAT) inactive [at 17.4 µM] | Potency (C33A) | Potency (CAOV3) | outcome (CASKI) | Potency (Es-2) | Potency (HeLa) | Potency (Hek293T) | Potency (JEG-3)

C[C@@H]1O[C@@H](OC[C@H]2O[C@@H](OCc3ccccc3)[C@H](O)[C@@H](O)[C@@H]2O)[C@H](O)[C@H](O)[C@H]1O
inactive: outcome (HACAT) inactive [at 17.4 µM] | Potency (C33A) | Potency (CAOV3) | outcome (CASKI) | Potency (Es-2) | Potency (HeLa) | Potency (Hek293T) | Potency (JEG-3)

C[C@@H](c1ccccc1)N(C(N)=NC#N)c1cccc2ncccc12
inactive: outcome (HACAT) | Potency (C33A) | Potency (CAOV3) | outcome (CASKI) | Potency (Es-2) | Potency (HeLa) | Potency (Hek293T) | Potency (JEG-3)

C/C(=C/CO)CC[C@H]1[C@]2(C)C[C@H](O)CC(C)(C)[C@H]2CC[C@]1(C)O
inactive: outcome (HACAT) | Potency (C33A) | Potency (CAOV3) | outcome (CASKI) | Potency (Es-2) | Potency (HeLa) | Potency (Hek293T) | Potency (JEG-3)

CC1CC(=O)C2=C(O1)OC1(C)CCC3C(C)(C)C4OC4C(=O)C3(C)C1C2 (stereo not drawn)
inactive: outcome (HACAT) | Potency (C33A) | Potency (CAOV3) | outcome (CASKI) | Potency (Es-2) | Potency (HeLa) | Potency (Hek293T) | Potency (JEG-3)

CCC(C)/C=C(C)/C=C/C1=CC2=C(Cl)C(=O)C(C)(OC(C)=O)C(=O)C2=CN1CCCCC(N)C(=O)O (stereo not drawn)
inactive: outcome (HACAT) inactive [at 17.4 µM] | Potency (C33A) | Potency (CAOV3) | outcome (CASKI) | Potency (Es-2) | Potency (HeLa) | Potency (Hek293T) | Potency (JEG-3)
